Rows were chosen to be rich in hits. Some 5.7% of all compounds tested hit in one or more screens of this group.
DAX1 inh-1: inhibitors of human orphan nuclear receptor DAX1 (NR0B1). P51843. HEK293 Gal4-DAX1 luciferase reporter, luminescence. inhibition, % at 6.75 µM. hit rate 0.99% among 340,000;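 active means inhibition above the mean over all tested compounds plus 3 SD, cut at about 4.2% in these data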;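 further: 0% = DAX1-transfected cells with DMSO and 100% = empty-vector control cells with DMSO; inhibition shows as a rise in luminescence from relieved DAX1 repression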
DAX1 inh-2: inhibitors of DAX1 repression of SF-1 activated StAR promoter | HEK293T StAR-luciferase reporter, SF-1/DAX-1 repression relief | inhibition, % at 6.8 µM | hit rate 1.1% among 370,000;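 active means inhibition above the mean over all tested compounds plus 3 SD, cut at about 3.6% in these data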;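 further: 0% = DAX-1 cells with DMSO and 100% = cells lacking DAX-1 with DMSO; higher inhibition means more luminescence from relief of DAX-1 repression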
hcDAF12 agonist: activates DAF-12 receptor from parasite H. contortus; activation, % at 6.8 µM; hit rate 1.4% among 370,000; HEK293 hcDAF-12 lit1-tk-luc reporter, luminescence; 0% DMSO, 100% Δ7-dafachronic acid; AID 652067;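 active means activation above the mean of all tested compounds plus 3 SD, cut at about 5.5% in these data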;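 further: 100% = response to 3 µM Δ7-dafachronic acid high control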
ssDAF12 agonist: activators of S. stercoralis DAF-12 nuclear receptor. HEK293 ssDAF-12/GRIP1 lit1-tk-luc reporter, luminescence; % of 3 µM dafachronic acid response. activation, % at 6.8 µM. hit rate 1% among 370,000. AID 652126;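 active means activation above the mean over all tested compounds plus 3 SD, cut at about 0.9% in these data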;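 further: 0% = DMSO-only wells and 100% = 3 µM delta7-dafachronic acid wells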
hgDAF-12 ag: hgDAF-12 agonism, primary luciferase screen | HEK293 GAL4-hgDAF12 UAS-luciferase reporter, agonist luminescence; normalized to butyrate control | hit rate 1.8% among 370,000 | activation, % at 6.8 µM;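 active means activation above a cutoff set at the mean of all screened compounds plus 3 SD, cut at about 10% in these data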;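 further: 0% = DMSO wells and 100% = sodium butyrate wells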
AHR act: activates the human aryl hydrocarbon receptor | P35869 | AHR-responsive luciferase reporter cells, luminescence | activation, % at 5 µM | hit rate 2.5% among 320,000; in the data active means activation above about 47%;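 further: 0% = vehicle wells and 100% = reference agonist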
hgDAF12 conf: confirmation of H. glycines DAF-12 agonists; shares compounds with hgDAF-12 ag; HEK293 GAL4-hgDAF12 luciferase reporter, agonist mode; percent of butyrate response; activation, % at 6.8 µM; hit rate 80% among 3,300; AID 743050;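 active means mean activation over triplicate wells above the hit cutoff derived from the earlier primary screen, cut at about 11% in these data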;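 further: 0% = DMSO low control and 100% = 2 mM sodium butyrate high control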
LXRb DAF12 ctr: LXR-beta agonism as DAF-12 counter-screen. shares compounds with hgDAF-12 ag. HEK293 Gal4-LXR luciferase reporter, 24 h. activation, % at 6.8 µM. 3,300 tested, under 10 active. AID 743051;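 active means mean activation of the triplicate above a set limit carried over from the primary screen, none filed active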
Target sequence (P55055 whole entry, looked up, the tested form may be a part): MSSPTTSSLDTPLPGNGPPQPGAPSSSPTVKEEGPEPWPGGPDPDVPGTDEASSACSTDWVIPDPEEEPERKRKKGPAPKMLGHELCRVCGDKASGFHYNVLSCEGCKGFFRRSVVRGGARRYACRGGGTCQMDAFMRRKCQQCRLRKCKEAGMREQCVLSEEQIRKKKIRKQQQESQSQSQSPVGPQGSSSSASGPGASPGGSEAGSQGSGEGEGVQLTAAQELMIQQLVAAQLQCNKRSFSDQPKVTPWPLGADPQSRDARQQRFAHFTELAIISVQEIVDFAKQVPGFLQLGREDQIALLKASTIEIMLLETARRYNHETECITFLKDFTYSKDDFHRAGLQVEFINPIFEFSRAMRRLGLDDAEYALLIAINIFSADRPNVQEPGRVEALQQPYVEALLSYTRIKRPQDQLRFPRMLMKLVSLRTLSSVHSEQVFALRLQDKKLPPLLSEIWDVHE
* marks the source's active call; other numbers are inactive results; · = no result given.

SMILES	DAX1 inh-1	DAX1 inh-2	hcDAF12 agonist	ssDAF12 agonist	hgDAF-12 ag	AHR act	hgDAF12 conf	LXRb DAF12 ctr
COC(=O)CCN1CCc2cc(N=Nc3ccc([N+](=O)[O-])cc3)ccc21	·	-1	-1	-1	1	1	·	·
COc1ccccc1N1CCN(C2=Nc3cccc4cccc2c34)CC1	0	4.0*	-1	0	13*	6	8	0
CC(=O)Oc1ccc2occ(C(=O)c3cccs3)c2c1	0	3	4	-1	14*	-11	11*	0
O=C(NC(=S)Nc1ccc2c(c1)OCCO2)c1cccc(Br)c1	2	3	5	0	14*	17	19*	1
O=C(Nc1nc2ccccc2n1Cc1ccc(Cl)cc1)c1ccco1	-1	0	-1	-1	0	0	·	·
CC(C)(C)c1ccccc1NC(=O)NC1CCN(Cc2c(F)cccc2Cl)CC1	·	0	-1	-1	2	3	·	·
O=C(CSc1nc2ccccc2[nH]1)Nc1ccc2c(c1)OCCO2	1	0	0	-1	3	25	·	·
N/C(=N\C(=S)Nc1ccccc1)c1ccccc1	4.7*	2	6.0*	0	16*	6	17*	1
C#Cc1cccc(C(=O)N2CCCC(C(=O)c3ccc(OC)cc3C)C2)c1 (stereo not given)	1	-2	-2	-1	0	12	·	·
Cc1ccc(C(=O)c2oc3ccccc3c2NC(=O)c2cc(-c3cc(C)ccc3O)n[nH]2)cc1	0	0	0	-1	5	-6	·	·
CCN(CC)S(=O)(=O)c1cc(C(=O)OCC(=O)Nc2ccc(-c3nc4ccc(C)cc4s3)cc2)ccc1F	1	2	5	1.2*	16*	-5	19*	1
COc1ccccc1C1CC(=O)Oc2cc(C)c(Cl)c(C)c21 (stereo not given)	-1	1	-1	0	0	·	·	·
C/C(=N\Nc1ccc([N+](=O)[O-])cc1)c1ccco1	4.8*	1	3	0	15*	-3	15*	1
N/C(=N\N=C\c1ccc(O)c(O)c1)c1nonc1N	3	1	2	0	15*	0	6	0
O=C(CSc1nnc(-c2ccc(O)cc2)o1)N1CCOCC1	1	1	1	-1	3	14	·	·
CCN1CCN(c2nc3c(C)cccn3c(=O)c2/C=C(\C#N)C(=O)NC)CC1	0	0	-1	-1	0	1	·	·
O=C(Nc1cccnc1)c1ccc(Oc2ccccc2)cc1	2	1	2	0	14*	-2	15*	1
O=C1C[C@H](NC(=O)OCc2ccccc2)CO1	0	3	0	-1	1	-1	·	·
O=C(NC(=S)Nc1ccc(N2CCOCC2)cc1)c1ccco1	0	2	3	-1	16*	9	10	0
COc1ccc(NC(=O)c2cccn(CC=C(C)C)c2=O)cc1	0	0	0	0	6	13	·	·
O=C(/C=C/Nc1ccc(Oc2ccccc2)cc1)c1ccco1	1	3.8*	4	1	13*	15	23*	1
Cc1ccc(C(=O)Nc2nc(C)c(C(=O)Nc3ccc4c(c3)CCC4)s2)cc1	0	0	3	1.3*	17*	18	17*	0
CC1CCN(c2nc(-c3cccnc3)nc3scc(-c4ccccc4)c23)CC1	-1	0	3	-1	3	15	·	·
O=C(CCc1nnc(CCCc2ccccc2)o1)NCCc1ccccc1	-1	0	1	0	3	3	·	·
Cn1cc(Br)c(C(=O)NNC(=O)c2ccc(Br)cc2)n1	1	2	0	-1	14*	7	4	0
Cc1ccc(C2C3=C(CC(C)(C)CC3=O)NC3=C2C(=O)c2ccccc23)cc1 (stereo not given)	-2	-1	0	-2	-2	-4	·	·
Cc1cccn2cc(-c3cc4ccccc4oc3=O)nc12	3	3	-1	-1	6	4	·	·

Screening data: PubChem, The Scripps Research Institute Molecular Screening Center
